Only some compounds are listed: those with a hit (about 18% of all), similar ones and a draw of the others.
DT40 TDP1 no CPT = qHTS for Inhibitors of human tyrosyl-DNA phosphodiesterase 1 (TDP1): qHTS in cells in absence of CPT. Potency, µM (titrated, usually from 46.2 µM), for inactives: at the top dose activity change, negative = growth inhibition, most hits filed as inhibitors. 15% of 420,000 active. DT40 Tdp1-/- hTDP1 cells, no CPT, ATP luminescence, 48 h; note: potency is the fitted concentration of half-maximal effect; nearly all actives have a fitted effect of over 55% in size
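Compound effects on proliferation are scored in DT40 Tdp1-/-;hTDP1 cells in the absence of CPT. ATP levels (CellTiter-Glo luminescence) are recorded after a ≥48 hr, 37 °C incubation.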
LDHA block = LDHA (human) enzyme inhibition. P00338. purified LDHA, NADH/diaphorase-resazurin fluorescence; hits give low values. activity change, % (values are at about 110 or 230 µM). 0.15% of 480,000 active; in the data active = activity change below about -30%; inconclusive = mostly about -25% to -30%;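 note: plate controls were DMSO wells for no effect and wells without enzyme for full effect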
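Human LDH5 (2 nM) was incubated with 0.06 mM NADH and 0.2 mM pyruvate for 5 min at room temperature in Tris pH 7.4. Remaining NADH was coupled through diaphorase/resazurin, and resorufin fluorescence was read at 0 and 20 min.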
IL-1B inflam inh = inhibitors of inflammasome signaling (IL-1 beta secretion); THP-1 LPS/ATP IL-1B secretion, AlphaLISA, 16 h; hits give low values; activity change, % at 57.5 µM; 4.7% of 360,000 active; AID 743279; in the data active = activity change below about -50%; inconclusive = mostly about -30% to -49%
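THP-1 cells pretreated 1 hr with compounds (up to 57.5 uM final), then stimulated with LPS (250 ng/mL final) plus ATP (1.25 mM final); secreted IL-1B measured by AlphaLISA after 16 hr, decreased signal indicating inhibition.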
RORg inh = inhibitors of mouse ROR gamma transcriptional activity; P51450; Drosophila S2 Gal4-RORgamma UAS-luciferase reporter, 20 h; Potency, µM (top dose mostly 53.6 µM), without a hit: top-dose activity change, negative = inhibition, hits mostly inhibitors; 5.4% of 310,000 active; note: potency is the fitted concentration of half-maximal effect; nearly all actives have a fitted effect of over 60% in size
Target sequence (P51450 whole entry, looked up, the tested form may be a part): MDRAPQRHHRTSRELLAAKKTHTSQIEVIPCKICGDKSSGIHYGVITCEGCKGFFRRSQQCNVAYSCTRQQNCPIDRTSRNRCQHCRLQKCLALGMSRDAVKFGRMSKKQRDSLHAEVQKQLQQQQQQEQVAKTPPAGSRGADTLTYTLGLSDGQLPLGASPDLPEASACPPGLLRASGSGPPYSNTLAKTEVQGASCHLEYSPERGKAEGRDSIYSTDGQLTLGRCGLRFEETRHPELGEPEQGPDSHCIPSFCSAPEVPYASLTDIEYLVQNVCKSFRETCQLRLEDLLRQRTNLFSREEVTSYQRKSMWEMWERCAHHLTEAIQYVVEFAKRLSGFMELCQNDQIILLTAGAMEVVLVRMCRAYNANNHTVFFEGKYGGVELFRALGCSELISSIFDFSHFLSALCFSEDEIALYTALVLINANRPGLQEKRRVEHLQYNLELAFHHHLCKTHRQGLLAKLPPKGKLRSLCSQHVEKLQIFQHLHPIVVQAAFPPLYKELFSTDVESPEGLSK
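Schneider cells (Drosophila), stable Gal4 DBD–ROR gamma + UAS-luc; 1 hr cmpd preincubation; Cu2+ induction 700 uM final; 20 hr ambient; luminescence.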
Gal4-VP16 FLuc = counter-screen for ROR gamma inhibitors: Gal4-VP16 reporter; Drosophila S2 Gal4-VP16 UAS-luciferase, luminescence, 20 h; 3.5% of 310,000 active; AID 2546; Potency, µM (doses to about 53.6 µM), for the others: at the highest dose activity, negative = inhibition, actives largely listed as inhibitors;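 note: Gal4-VP16 expression switched on by copper sulfate through the metallothionein promoter; potency is the fitted concentration of half-maximal effect; nearly all actives have a fitted effect of over 50% in size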
TDP1 cell CPT = DT40-hTDP1 cell growth loss with CPT; Potency, µM (doses to about 46.2 µM), inactives show at the highest dose activity change, negative = growth inhibition, hits mostly inhibitors; chicken DT40 Tdp1-/-;hTDP1 cells + 20 nM CPT, ATP luminescence, 48 h; 12% of 420,000 active; AID 686979; note: potency is the fitted concentration of half-maximal effect; nearly all actives have a fitted effect of over 55% in size
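Chicken DT40 Tdp1-/- cells stably complemented with human TDP1 were seeded at 400 cells/well in medium containing 20 nM camptothecin, exposed to pin-transferred compounds, and grown at 37 °C for at least 48 hr. Viability was read as ATP luminescence.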
An asterisk follows results filed as active; ? = inconclusive; . = no result shown; [ ] = remark or other dose. Unless noted, calls come from the whole dose curve; as a rule, active = well fitted curve in the direction sought with a large enough effect; inconclusive = small, poorly fitted or top-dose-only effect, or another doubt; inactive = no such curve, though single readings can be large; an effect the other way counts as inactive or inconclusive. Unless noted, % is set by controls: 0 for no effect and ±100 for the full control effect.

SMILES	DT40 TDP1 no CPT	LDHA block	IL-1B inflam inh	RORg inh	Gal4-VP16 FLuc	TDP1 cell CPT
CC(C)C(=O)NC(Nc1ccccc1Cl)C(Cl)(Cl)Cl (stereo unspecified)	.	8	.	.	.	.
O=C(COC(=O)c1ccccc1Br)Nc1nc(-c2ccccc2)cs1	.	-1	.	.	.	.
Cc1cc(Br)cn2c(CC(C)(C)C)c(C3CCCCC3)nc12	?	-2	25	.	.	?
CCCOc1ccc(Cn2c(=O)oc3ccc(C)cc32)cc1	-23%	-5	12	-14%	-22%	-2%
O=C(COC(=O)c1cc([N+](=O)[O-])ccc1NCCO)Nc1cccc(S(=O)(=O)N2CCCC2)c1	13µM*	-6	-5	.	.	29µM*
Cc1ccc(OC(C)C(=O)N2CCN(Cc3nc(N)c4ccccc4n3)CC2)cc1 (stereo unspecified)	.	4	.	.	.	.
CC(C)(C)c1ccc(C(=O)Nc2cccc(S(=O)(=O)NC3=NCCC3)c2)cc1	12µM*	1	?	.	.	?
C=CCOC(=O)C1=C(C)NC(=S)NC1/C=C/c1ccccc1 (stereo unspecified)	?	-1	-3	2.5µM*	6.3µM*	?
COc1ccccc1-c1nc(CSc2nc(C)c(C)c(=O)[nH]2)c(C)o1	.	-1	.	.	.	.
Cc1cc(NC(=O)c2cc(-c3ccc(OC(C)C)cc3)nc3ccccc23)no1	8.2µM*	-7	-3	-12%	3%	-61%
Cc1cccc(CN2CCN(Cc3cc(=O)oc4cc(C)ccc34)CC2)c1	.	21	.	.	.	.
Cc1ccc(Nc2nnc(-c3ccc(C)c(S(N)(=O)=O)c3)c3ccccc23)cc1	.	-11	.	.	.	.
O=C(COC(=O)/C=C/c1ccc(Cl)c(Cl)c1)NC1CCS(=O)(=O)C1 (stereo unspecified)	18µM*	-5	0	.	.	10µM*
O=c1c2ccc([N+](=O)[O-])cc2ncn1CCOc1cccc(Br)c1	10µM*	2	13	-5%	8%	?
O=C(CSc1nc2ccc(Cl)cc2[nH]1)Nc1ccc(S(=O)(=O)N2CCCCC2)cc1	.	18	.	.	.	.
CCCn1ncc(CN2CCC(C(=O)Nc3cccc(-c4cccc(F)c4)c3)CC2)c1C	?	-2	-76*	-15%	-19%	15µM*
CC(=O)NNC(=S)NC1CCCC1	.	-1	.	.	.	.
O=C(COC(=O)c1ccccc1)Nc1cccc(S(=O)(=O)NC2=NCCCCC2)c1	-22%	-5	-13	-4%	-3%	-23%
COc1ccc(OC)c(N(CC(=O)NC2CCCC2)S(=O)(=O)c2ccc(OC)c(OC)c2)c1	15µM*	-5	20	3%	-1%	15µM*
CC(C)C(=O)OC/C(O)=C(\C#N)c1nc2ccccc2[nH]1	-8%	6	80	6.3µM*	10µM*	4%
CCOC(=O)C1=C(CS(=O)(=O)c2cc(Cl)ccc2OC)NC(=O)NC1c1cccc(OC)c1 (stereo unspecified)	.	-10	.	.	.	.
O=C(CCCN1C(=O)/C(=C/c2ccc(F)cc2)SC1=S)NC1CCS(=O)(=O)C1 (stereo unspecified)	?	1	19	4µM*	18µM*	18µM*
CCCCNC(=O)C(CC)(ONc1ccccc1C(F)(F)F)c1ccccc1OC (stereo unspecified)	16µM*	9	?	.	.	?
COc1ccc(OC)c(S(=O)(=O)N2CCN(c3cc(N4CCCC4)nc(C)n3)CC2)c1	.	3	.	.	.	.
N#CCOC(=O)c1cc(-c2cccs2)nc2ccccc12	.	0	.	.	.	.
SMILES	DT40 TDP1 no CPT	LDHA block	IL-1B inflam inh	RORg inh	Gal4-VP16 FLuc	TDP1 cell CPT
O=C1c2ccccc2S(=O)(=O)c2cc(N3CCN(c4ccccc4)CC3)ccc21	16µM*	-4	9	.	.	?
O=C(Oc1ccc(C(=S)N2CCOCC2)cc1Cl)c1ccccc1F	-23%	-15	11	2%	6%	-10%
CCOC(=O)c1c(NC(=O)COc2ccccc2OCC)sc2c1CC(C)(C)NC2(C)C	5.8µM*	-6	-106*	.	.	6.5µM*
C=CCNC(=O)CN1CCC(NC(=O)c2ccco2)CC1	-13%	-2	-5	11%	-2%	-3%
Cn1c(CN2CCCC2)nc2cc(NS(=O)(=O)c3ccc(Cl)cc3)ccc21	-27%	-3	-8	-17%	-9%	-6%
CN(C)CCCNc1oc(-c2ccccc2Cl)nc1S(=O)(=O)c1ccccc1	?	1	-27	.	.	?
CCc1cc(=O)oc2c(C)c(OCC(=O)N3CCCc4ccccc43)ccc12	?	-3	-20	11µM*	?	18µM*
Cc1cc(C)cc(C(=O)N(Cc2ccncc2)C2CC2)c1	.	18	.	.	.	.
CCc1ccccc1NC(=O)CN1CCN(CC(=O)Nc2cc(C)ccc2OC)CC1	6.5µM*	-7	-2	35%	1%	?
COc1ccc(Nc2ccc(S(=O)(=O)N3CCCCC3)cc2[N+](=O)[O-])cc1OC	21µM*	-8	0	?	0%	?
CC(C)NC(=O)C1CCN(C2CCN(C(=O)c3cc4c(s3)CCCCC4)CC2)CC1	?	-7	5	10µM*	7.9µM*	?
CCOc1ccccc1C1c2[nH]c3ccccc3c2C[C@H]2C(=O)N(C3CCN(Cc4ccccc4)CC3)CC(=O)N12 (stereo partly specified)	16µM*	-6	?	-39%	-8%	5.8µM*
COc1ccc(-c2nc3ccc(NC(=O)CO)cc3c(=O)n2Cc2cccc(Cl)c2)cc1COc1ccc(NC(C)=O)cc1	13µM*	16	.	.	.	11µM*
CC(C)(C)c1ccc(CN2C3=NCCCN3c3ccccc32)cc1	7.3µM*	-4	-54*	-5%	?	7.3µM*
CN(C)S(=O)(=O)c1ccc2c(c1)CCN2Cc1cc(C#N)ccc1F	.	-3	.	.	.	.
CC1(C)SC2c3ccccc3C(=O)N2[C@@H]1C(=O)NCc1ccc(Cl)cc1 (stereo partly specified)	.	12	.	.	.	.
COc1ccc(OC)c(-c2cc(C3CCN(c4ncccc4[N+](=O)[O-])CC3)[nH]n2)c1	?	2	?	?	-19%	?
CCOc1ccc(OCC)c(S(=O)(=O)n2nnc3ccccc32)c1	.	-3	.	.	.	.

High-throughput results from PubChem.
